DT40 TDP1 no CPT: qHTS for Inhibitors of human tyrosyl-DNA phosphodiesterase 1 (TDP1): qHTS in cells in absence of CPT. DT40 Tdp1-/- hTDP1 cells, no CPT, ATP luminescence, 48 h. Potency, µM (highest dose often 46.2 µM), for the others: at the top dose activity change, negative = growth inhibition, actives largely listed as inhibitors. hit rate 15% among 420,000; further: potency means the concentration at half of the fitted maximal effect; nearly all actives have a fitted effect of over 55% in size
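Readout: luminescence from CellTiter-Glo after 30 min in the dark at RT. Cells: DT40 Tdp1-/- with stable hTDP1, 400/well. Exposure: compounds alone, ≥48 hr, 37 °C.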
ELG1 repair inh: blocks ELG1-dependent DNA repair in HEK293T cells | HEK293T ELG1-luciferase reporter, luminescence, 16 h; DNA damage induced by 5-fluorouridine | Potency, µM (series often up to 46.1 µM), without a hit: at the highest dose activity change, negative = inhibition, usual class: inhibitors | hit rate 2.3% among 330,000; further: potency means the concentration at half of the fitted maximal effect; nearly all actives have a fitted effect of over 55% in size
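Overnight (16 hr) co-exposure of 2,000 cells/well to 5-fluorouridine and compound at 37 °C preceded detection. Luciferase was quantified via ONE-Glo luminescence; loss of signal denotes inhibition.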
DT40 TDP1 CPT: DT40-hTDP1 cell growth loss with CPT; chicken DT40 Tdp1-/-;hTDP1 cells + 20 nM CPT, ATP luminescence, 48 h; Potency, µM (series often up to 46.2 µM), for inactives: at the highest dose activity change, negative = growth inhibition, usual class: inhibitors; hit rate 12% among 420,000; AID 686979; further: potency means the concentration at half of the fitted maximal effect; nearly all actives have a fitted effect of over 55% in size
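Chicken DT40 Tdp1-/- cells stably complemented with human TDP1 were seeded at 400 cells/well in medium containing 20 nM camptothecin, exposed to pin-transferred compounds, and grown at 37 °C for at least 48 hr. Viability was read as ATP luminescence.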
IL-1B inflam inh: inflammasome signaling inhibition, IL-1 beta readout; hit rate 4.7% among 360,000; THP-1 LPS/ATP IL-1B secretion, AlphaLISA, 16 h; active compounds read low; activity change, % at 57.5 µM; AID 743279; in the data active means activity change below about -50%; inconclusive means mostly about -30% to -49%
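THP-1 cells pretreated 1 hr with compounds (up to 57.5 uM final), then stimulated with LPS (250 ng/mL final) plus ATP (1.25 mM final); secreted IL-1B measured by AlphaLISA after 16 hr, decreased signal indicating inhibition.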
TDP1 block: inhibitors of human tyrosyl-DNA phosphodiesterase TDP1; recombinant TDP1, AlphaScreen DNA substrate cleavage; Potency, µM (doses to about 130 µM), for the others: at the highest dose activity change, negative = inhibition, hits mostly inhibitors; AID 485290; hit rate 0.28% among 350,000; Q9NUW8; further: potency means the concentration at half of the fitted maximal effect; nearly all actives have a fitted effect of over 40% in size
Target sequence (Q9NUW8 whole entry, looked up): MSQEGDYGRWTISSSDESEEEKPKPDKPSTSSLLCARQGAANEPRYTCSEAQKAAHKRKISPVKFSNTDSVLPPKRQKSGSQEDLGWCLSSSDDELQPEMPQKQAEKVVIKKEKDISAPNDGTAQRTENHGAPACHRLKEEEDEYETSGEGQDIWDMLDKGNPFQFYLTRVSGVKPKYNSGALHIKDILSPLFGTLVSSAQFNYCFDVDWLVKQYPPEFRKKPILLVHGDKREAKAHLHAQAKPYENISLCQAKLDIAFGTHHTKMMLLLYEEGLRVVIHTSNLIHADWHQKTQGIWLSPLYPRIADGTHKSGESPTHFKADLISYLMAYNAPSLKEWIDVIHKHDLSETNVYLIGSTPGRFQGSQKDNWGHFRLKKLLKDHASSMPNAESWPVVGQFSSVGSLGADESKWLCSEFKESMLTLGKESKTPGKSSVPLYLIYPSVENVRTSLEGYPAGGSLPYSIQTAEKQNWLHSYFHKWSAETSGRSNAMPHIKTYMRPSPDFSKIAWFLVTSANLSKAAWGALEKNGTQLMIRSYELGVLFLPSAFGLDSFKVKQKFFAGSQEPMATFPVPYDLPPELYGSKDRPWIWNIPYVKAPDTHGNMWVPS
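Recombinant E. coli-expressed Tdp1 (1 nM) preincubated with compound 15 min at RT, then 5'-biotin/3'-phosphotyrosine-FITC DNA substrate (15 nM) added for 5 min. AlphaScreen beads (10 ug/ml) added, 10 min RT; tyrosine-FITC cleavage read as signal loss.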
Giardia kill: Giardia lamblia killing | Giardia lamblia trophozoite viability | activity change, % at 7.66 µM, hits read low | hit rate 0.15% among 340,000; in the data active means activity change below about -80%; inconclusive means between about -30% and that limit;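 further: parasites exposed to compound for two days anaerobically before the ATP read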
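Killing of trophozoites was scored by loss of ATP luminescence after a 48 hrs anaerobic exposure to compounds at 37 deg C, using 100 cells per well.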
An asterisk follows results filed as active; i = inactive; ? = inconclusive; · = no result shown; [ ] = remark or other dose. Rows were chosen to be rich in hits. Some 19% of all compounds tested hit in one or more screens of this group. Unless noted, the call rests on the fitted dose curve; in most records, active means well fitted curve in the direction sought with a large enough effect; inconclusive means small, poorly fitted or top-dose-only effect, or another doubt; inactive means no such curve, though single readings can be large; an effect the other way counts as inactive or inconclusive. On the % scale 0 is the no-effect control and ±100 the full control effect.

SMILES	DT40 TDP1 no CPT	ELG1 repair inh	DT40 TDP1 CPT	IL-1B inflam inh	TDP1 block	Giardia kill
Cc1ccc2oc(C(Cl)(Cl)Cl)cc(=O)c2c1	5.8µM*	-8%	4.6µM*	-100*	7%	13
CCOc1ccc(CCNC(=O)c2nn(C)c3c2CS(=O)(=O)c2ccccc2-3)cc1OCC	?	18µM*	23µM*	?	3%	-2
COC(=O)C1=C(O)/C(=C\c2cc(C)n(-c3ccccc3C)c2C)N=C1C	?	9%	29µM*	-26	7%	5
O=C(OCc1c(-c2ccccc2)ncc2ccccc12)c1cccc(Br)c1	?	9.2µM*	-15%	-18	-3%	31
COc1ccc(NC(=O)COc2ccc(C)nc2[N+](=O)[O-])cc1S(N)(=O)=O	?	11%	9.2µM*	-15	1%	-4
Cc1ccc(C(=O)N(CN2CCCC2=O)c2ccc(F)cc2)cc1C	26µM*	-5%	?	77	2%	0
C#Cc1cccc(C(=O)NCc2nc(-c3ccccc3NC(C)=O)oc2C)c1	-8%	·	0%[9.04 µM]	·	·	·
N#C/C(=C(/O)COC(=O)CCc1ccc(S(=O)(=O)N2CCOCC2)cc1)c1nc2ccccc2[nH]1	13µM*	-9%	16µM*	44	11%	-8
COCCNC(=O)C1(C)CCCN(Cc2ccc(-c3ccccc3)o2)C1 (centres undefined)	?	·	?	-6	·	·
COc1cccc(N2CC(NC(=O)c3ccc4c(c3)OCO4)CC2=O)c1 (centres undefined)	1%	·	-1%	·	-3%	·
O=C(CCCCn1c(=O)c2ccccc2n(Cc2ccccc2F)c1=O)NCc1ccc2c(c1)OCO2	?	·	-4%	·	1%	·
Cc1ccc(S(=O)(=O)c2cn(Cc3cccc(F)c3)c3cc(N4CCCC4)c(F)cc3c2=O)cc1	5.2µM*	·	4.6µM*	·	4%	·
Cc1nnc(SCCn2c(N3CCC(Cc4ccccc4)CC3)nc3c2c(=O)[nH]c(=O)n3C)s1	16µM*	9.2µM*	?	27	·	-2
O=S1(=O)CC=C(CSC(=S)NC2CCS(=O)(=O)C2)C1 (centres undefined)	?	-1%	10µM*	-97*	0%	-10
COC(=O)c1cnc(N2CCN(c3ccc(OC)cc3)CC2)c2ccccc12	?	·	?	·	8%	·
CCc1ccc(-n2c(Cc3ccccc3)nnc2SCc2nc(-c3cccs3)no2)cc1	16µM*	·	23µM*	·	2%	·
Cc1ccc(-c2ocnc2C(=O)Nc2ccccc2NC(=O)c2ccccn2)cc1	?	-19%	21µM*	?	7%	-18
O=C(C(=O)N1CCN(c2ccccc2)CC1)c1ccco1	6%	·	7%	19	·	·
COc1cc(Cl)c(C)cc1NC(=O)Cn1ncc2c(=O)oc3ccccc3c21	-15%	·	-8%	·	0%	·
COc1ccccc1NC(=S)N(CCN1CCCCCC1)Cc1cccs1	9.2µM*	7%	?	-13	5%	7
COc1cccc(-c2csc(NC3OC(=O)c4c3ccc(OC)c4OC)n2)c1 (centres undefined)	?	?	?	-93*	-3%	-12
COCCCNC(=O)/C(C#N)=C/c1c(N2CCN(c3cccc(Cl)c3)CC2)nc2c(C)cccn2c1=O	?	23µM*	?	-66*	·	-6
CCOC(=O)c1cnc(-n2nc(C)cc2C)nc1Oc1ccc(C#N)cc1	-27%	4%	-11%	15	-1%	6
Cc1cc(NC(=O)c2ccccc2F)n(-c2nc3ccccc3[nH]2)n1	?	16µM*	?	4	3%	2
CCCCOc1ccccc1C1CC(=O)NC2=C1C(=O)CCC2 (centres undefined)	1.6µM*	3%	1.6µM*	30	3%	-15
SMILES	DT40 TDP1 no CPT	ELG1 repair inh	DT40 TDP1 CPT	IL-1B inflam inh	TDP1 block	Giardia kill
COc1cccc2c1CCC1=CC(=O)CC[C@@]12C	-3%	·	-16%	·	-4%[56.1 µM]	·
COc1ccc(S(=O)(=O)Nc2ccc3c(c2)OCO3)cc1OC	-15%	12%	-15%	-3	8%	4
COc1ccc(S(=O)(=O)N2CCOCC2)cc1NC(=O)CN1CCC(Cc2ccccc2)CC1	16µM*	?	16µM*	i	7%	0
O=C(Cc1cccs1)N/N=C/C(Br)=C/c1ccccc1	?	?	?	-7	6%	3
COc1ccc(S(=O)(=O)N2CCCCC2)cc1C(=O)Nc1cccc(C(F)(F)F)c1	-9%	·	32%	·	4%	·
Cc1cccc(C)c1NC(=O)C(c1ccccc1F)n1c(=O)c(-c2cc3ccccc3[nH]2)nc2ccccc21 (centres undefined)	?	·	?	13	·	·
Cc1ccc(OCC(=O)Nc2cccc(C(=O)OCc3cc(=O)n4cc(C)sc4n3)c2)cc1	-29%	·	2%	·	4%	·
O=C1C(N2CCOCC2)=Cc2cccc3cccc1c23	?	·	?	-12	·	·
O=P1(O)Oc2c(c(-c3ccccc3)cc3ccc4ccccc4c23)-c2c(-c3ccccc3)cc3ccc4ccccc4c3c2O1	·	·	·	·	11%	·
Cc1cc(=O)n2c(C(=O)Nc3ccc(C)c(Cl)c3)c(C(=O)Nc3ccccc3)sc2n1	?	·	?	·	-2%	·
COc1ccc[n+](CC(=O)c2ccc(F)cc2)c1	-25%	·	1%	·	·	·
COc1cccc(Nc2nc3ccc(C)cc3nc2-n2nc(C)cc2C)c1	?	·	-28%	·	·	·
CCc1ccc(C(=O)OCC(=O)N(CC)c2c(N)n(Cc3ccccc3)c(=O)[nH]c2=O)cc1	1%	5%	-5%	4	-6%	3
CC(=O)N1C(=O)CC(C)N(C(C)=O)c2ccc([N+](=O)[O-])cc21 (centres undefined)	0%	?	-14%	-3	0%	-12
COc1ccc(-c2nc(C)c(CCNC(=O)c3cccs3)s2)cc1	·	·	·	·	7%	·
CCC(=O)Nc1ccccc1-c1nc2ccccc2n(CC(=O)Nc2ccccc2OC)c1=O	5.8µM*	·	5.8µM*	·	-6%	·
Cc1nnc(NC2(C(F)(F)F)C(=O)Nc3c2c(=O)n(C)c(=O)n3C)s1 (centres undefined)	3%	20%	-1%	6	4%	1
Cn1c(=O)c2c(n3ncnc13)NC(=O)CC2c1cccc(F)c1 (centres undefined)	-3%	·	4%	·	3%	·
O=C(Nc1nnc(-c2ccncc2)o1)c1ccccc1F	-11%	-9%	?	-2	4%	18
CCOc1ccc(S(=O)(=O)NCCC(=O)NCC2(N3CCCCC3)CCCCC2)cc1	-19%	1%	-9%	7	2%[56.1 µM]	13
